According to the supplement of paper PMC3334620:
The full ranking holds about 33,000 sequences; the median of “E-score (-0.5 to 0.5)” is about -0.01, and the highest 2% start at about 0.26. Shown is part of a subset that was picked to be rich in the highest values.

molecular target: Ste12 (UniProt P13574); assay: PBM E-score (8-mer binding enrichment) (E-score (-0.5 to 0.5)); higher = stronger / more preferred TF binding; details: protein concentration: 200 nM; construct: GST-DNA-binding domain
UniProt P13574, sequence (P13574 whole entry, the tested form may be a part): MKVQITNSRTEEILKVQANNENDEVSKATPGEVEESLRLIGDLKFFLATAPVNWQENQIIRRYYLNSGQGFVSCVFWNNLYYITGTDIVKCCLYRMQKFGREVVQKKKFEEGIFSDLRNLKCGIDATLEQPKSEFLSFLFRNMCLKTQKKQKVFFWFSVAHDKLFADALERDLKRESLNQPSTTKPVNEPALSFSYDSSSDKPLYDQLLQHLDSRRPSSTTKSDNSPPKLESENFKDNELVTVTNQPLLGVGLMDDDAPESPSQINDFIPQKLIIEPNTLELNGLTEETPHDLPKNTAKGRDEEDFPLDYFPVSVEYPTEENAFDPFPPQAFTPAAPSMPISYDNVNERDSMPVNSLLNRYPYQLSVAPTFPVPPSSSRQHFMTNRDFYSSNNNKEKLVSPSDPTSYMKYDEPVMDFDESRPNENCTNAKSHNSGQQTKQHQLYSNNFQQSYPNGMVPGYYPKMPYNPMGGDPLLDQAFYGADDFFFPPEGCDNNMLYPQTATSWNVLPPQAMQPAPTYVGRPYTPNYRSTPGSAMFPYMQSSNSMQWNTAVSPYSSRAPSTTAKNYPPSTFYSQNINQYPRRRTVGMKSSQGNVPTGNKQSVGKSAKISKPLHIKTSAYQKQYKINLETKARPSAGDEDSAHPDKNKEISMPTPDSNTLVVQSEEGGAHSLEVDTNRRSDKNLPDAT
Method in brief: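 Full-length yeast transcription factors or their DNA-binding domains, GST-tagged and expressed with PURExpress, were applied at about 100-200 nM to universal all-10-mer Agilent arrays. These arrays had been made double-stranded by primer extension on fresh or once-stripped slides. Detection used fluorescent anti-GST, normalisation used masliner, and E-scores for ungapped eight-base words pooled with reverse complements came from the Universal PBM Analysis Suite.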

Sequence | PBM E-score
TCCACAGA | 0.124
AGGTTTCG | 0.144
GTATTAAC | 0.132
CATGTTGC | -0.0677
AGCAGGTG | -0.0318
CCCGCCCG | 0.233
ATGATTGC | 0.146
CTATTTAA | 0.194
AATCAGAG | 0.0937
CAATCCCC | 0.0988
CATAAAAG | 0.0283
GTCTGAAA | 0.314
TCAAAAAA | 0.32
GATTTCAC | 0.111
CGAAGACG | -0.13
CGTAAAAA | 0.126
CGCTTGCC | -0.062
CAACAGAC | -0.018
AGGTTGGA | 0.114
CCCTTGCG | -0.0882
GTTAAAAA | 0.291
AGCTGCGC | -0.177

Sequence | PBM E-score
ATATTTAA | 0.347
GAATGAGA | -0.00579
AAAACCGA | 0.115
CGTTACAC | 0.122
ATATTGCA | 0.104
GGGTTCAC | -0.0147
GAGTTTGC | 0.0562
CGGACCAA | -0.096
CTGTATCA | 0.207
TCATGAGA | 0.0861
GTATGGAC | -0.0968
GCCAACTA | -0.196
ATCCAAGA | 0.136
ATCCTTTG | 0.0895
TAAACGTA | -0.115
ATTGCTGC | -0.00539
ATGAGACA | 0.338
CCCGCGAG | 0.119
ATCTGATG | 0.109
CGTTTGAA | 0.265
AAACAGTT | 0.245
CAAATTTA | 0.217

Sequence | PBM E-score
ATGTTTCA | 0.493
CGGGCGTA | -0.0442
GGAGCTTA | -0.219
ATCCGAAT | 0.192
AAAACACT | 0.215
CCCCATTA | -0.193
ATATACAT | 0.00017
AACAAACA | 0.269
ACAAAAAA | 0.311
AAGGCGGC | -0.0929
CACGCGTG | 0.221
CCGTTTCA | 0.46
ACTGGTCT | -0.117
ACTAGAAA | 0.244
AACATTAA | 0.301
TACCAAAA | 0.204
AAGAATGA | 0.209
CCCGCCGA | -0.0475
AAACCCCC | -0.122
ATATTAAT | 0.298
GAAAGAAC | -0.00643
CAGTAGGG | -0.176

Sequence | PBM E-score
ACATCCCT | -0.0649
ACCTTGGA | -0.197
CGGGGAAA | 0.272
AGTTTCAA | 0.307
ATGTTTCG | 0.366
GATGGTAA | 0.0297
CGCGCGCA | 0.208
ACTGTTTA | 0.165
ACCAGACG | -0.174
ATTAGGAC | -0.179
ATTAATTC | 0.308
AGGGGCGG | 0.452
ATTTCGAA | 0.253
TCCACCCA | -0.0525
CGTTCTCA | 0.0637
CCAATCGA | 0.067
ATTATCCG | 0.294
AATTTTAG | 0.105
CCACAAGG | -0.107
GCCTAAGC | -0.358
